Drawing on PubChem BioAssay AID372 (MTDP, 2006), this text covers inhibition for 98 molecules.

Hit rate of the full screen: of about 100,000 compounds, about 770 (0.77%) were called active. No stated cut-off is given here; in the data, active means inhibition above about 50%; inactive means the rest. Only a selection was taken, and actives are over-represented in it overall.

The assay addresses Gag-Pol polyprotein (Human immunodeficiency virus type 1 group M subtype B (isolate HXB2)) (UniProt P04585). Kind of assay: RNase H inhibition, HIV 1 Gag Pol polyprotein, FRET biochemical assay, screening (AID 372). To be noted: HIV-1 RT RNase H, FRET RNA/DNA substrate fluorescence; at 10 µM; active compounds read high.
The inhibition is the share of the control response that was lost under treatment. Consider `Nc1ccc(-c2nc3ccccc3[nH]2)c(N)c1`, for which the inhibition was 4% (inactive).

For `CCOc1cc(/C=C(\C#N)c2nc3ccccc3s2)ccc1O`, the inhibition was 16% (inactive).

Consider `COc1ccccc1OCCOC(=O)Nc1ccc(Cl)c(Cl)c1`, for which the inhibition is 10% (inactive).

As for `Clc1ccc(COc2ccc(/C=N/n3cnnc3)cc2)c(Cl)c1`, the inhibition was 3% (inactive).

In the case of `O=C(Nc1nnc(C(c2ccccc2)c2ccccc2)s1)Nc1ccc(Cl)cc1Cl`, the inhibition was 52% (active).

Consider `O=c1/c(=C/c2ccc(-c3ccccc3Cl)o2)sc2nc3ccccc3n12`, for which the inhibition is 3% (inactive).

Consider `O=[N+]([O-])c1ccc(-c2ccco2)c(Cl)c1`, for which the inhibition was 14% (inactive).

Take `CC(O)c1cccc(NC(=O)c2nn3c(c2Cl)NC(c2cccs2)CC3C(F)(F)F)c1` (stereo not drawn): the inhibition was 6% (inactive).

For `Cc1nnc(C)n1/N=C/c1ccc(O)c(O)c1`, the inhibition is 44% (inactive).

As for `Cc1ccc([N+](=O)[O-])cc1-c1[nH]c(-c2ccc(C#N)cc2)nc1-c1ccccc1`, the inhibition is 57% (active).

For the molecule `CC(=O)c1ccc(C)cc1OC(=O)c1ccc(Cl)cc1`, the inhibition was 21% (inactive).

Take `C=C(C)C(C)(C#CCN1CCCCC1)OC(C)=O` (stereo not drawn): the inhibition was 8% (inactive).

In the case of `O=C(COc1ccc(Cl)cc1Br)Nc1ccc2c(c1)OCCO2`, the inhibition was 36% (inactive).

Regarding `COc1ccc(/C=C/C(=O)NC(=S)Nc2ccc(I)cc2)cc1`, the inhibition was 8% (inactive).

Regarding `O=C1c2ccccc2C(=O)c2c(O)c([N+](=O)[O-])cc(O)c21`, the inhibition is 20% (inactive).

Turning to `COc1cc(OC)cc(C(=O)Nc2cccc(-c3nc4ccccc4s3)c2)c1`, the inhibition was 5% (inactive).

With `O=C(Nc1cccc(Cl)c1Cl)c1ccc(Br)o1`, the inhibition is 16% (inactive).

As for `Cc1cc(=O)[nH]c(N/N=C/c2cccnc2)n1`, the inhibition was 0% (inactive).

As to `COc1ccc(OC)c(NC(=O)C(=O)NCc2ccncc2)c1`, the inhibition is 26% (inactive).

With `Cc1ccccc1CNC(=O)c1ccc(N(C)S(=O)(=O)c2ccccc2)cc1`, the inhibition was 0% (inactive).

In the case of `O=C(O)COc1ccc(N2C(=O)C=CC2=O)cc1`, the inhibition is 35% (inactive).

With `O=C1NC(=O)N(c2ccccc2)C(=O)/C1=C\c1cccn1-c1ccc([N+](=O)[O-])cc1`, the inhibition is 22% (inactive).

With `O=Cc1cc(Cl)c(OCc2ccc(F)cc2)c(Cl)c1`, the inhibition was 41% (inactive).

With `CCOc1cc(/C=N/NC(=O)C(=O)NCc2ccc(Cl)cc2)ccc1O`, the inhibition was 1% (inactive).

For the molecule `COc1ccc(OC)c(/C=C/C(=O)c2c(-c3ccccc3)c3cc(Br)ccc3[nH]c2=O)c1`, the inhibition is 37% (inactive).

On to `CC1=CC(=O)C=C/C1=N\S(=O)(=O)c1ccc(C)cc1`, for which the inhibition is 32% (inactive).

Take `Cc1ccccc1CNS(=O)(=O)c1cccs1`: the inhibition is 0% (inactive).

For `C=CCN1C(=O)/C(=C/c2cc([N+](=O)[O-])ccc2OC)SC1=S`, the inhibition is 3% (inactive).

On to `O=C(O)CCCCCN1C(=O)C(=O)/C(=C(/O)c2ccc(Cl)cc2)C1c1ccccc1` (stereo not drawn), for which the inhibition was 13% (inactive).

For `O=C(COc1ccc(Br)cc1)Nc1ncc(S(=O)(=O)c2ccc([N+](=O)[O-])cc2)s1`, the inhibition is 19% (inactive).

`CCN1C(=O)/C(=C/c2ccc(C)o2)C(=O)NC1=S`: the inhibition is 21% (inactive).

Turning to `COC(=O)C1=C(C(=O)OC)SC(=C2C(=S)C(C)(C)N(C(=O)/C=C/c3ccc(OC)cc3)c3ccc(C)cc32)S1`, the inhibition is 22% (inactive).

Take `CCOc1ccc(N2C(=O)/C(=C/c3ccc(-c4ccccc4C(=O)O)o3)C(=O)NC2=S)cc1`: the inhibition is 15% (inactive).

As for `CCC(C)c1ccc(NC(=O)Cc2ccc(Cl)cc2)cc1` (stereo not drawn), the inhibition is 10% (inactive).

For `Cc1ccc(-c2cc(=O)c3cc(Cl)ccc3o2)cc1`, the inhibition was 5% (inactive).

With `COc1ccc(C(=O)NC(=S)Nc2ccc3oc(-c4ccccc4)nc3c2)cc1Br`, the inhibition is 47% (inactive).

For the molecule `O=C(O)CCC(=O)N1N=C(c2c(-c3ccccc3)c3cc(Cl)ccc3[nH]c2=O)CC1c1ccc([N+](=O)[O-])cc1` (stereo not drawn), the inhibition was 18% (inactive).

In the case of `COc1ccc(NC(=O)c2ccc(C)c([N+](=O)[O-])c2)cc1`, the inhibition was 6% (inactive).

For the molecule `COc1cc(/C=N/Nc2nc(N3CCOCC3)nc(N3CCOCC3)n2)cc(OC)c1`, the inhibition was 5% (inactive).

On to `COc1ccc(CNC(=O)N2CCOCC2)cc1`, for which the inhibition is 20% (inactive).

With `CCOC(=O)C1=C(C)N=c2s/c(=C\c3ccc(-c4cc(C)c(C)c([N+](=O)[O-])c4)o3)c(=O)n2C1c1ccc(N(C)C)cc1` (stereo not drawn), the inhibition is 56% (active).

Take `Cc1ccc(OCC2CNC(=O)O2)cc1` (stereo not drawn): the inhibition was 10% (inactive).

As to `CS/C(N)=N\N=C\c1cc([N+](=O)[O-])ccc1O`, the inhibition was 18% (inactive).

As to `O=[N+]([O-])c1ccc(N2CCCC2)c(C(F)(F)F)c1`, the inhibition was 21% (inactive).

In the case of `Cc1cc(C(=O)Nc2cc(-c3nc4ccccc4s3)ccc2Cl)ccc1[N+](=O)[O-]`, the inhibition is 52% (active).

Consider `COc1ccc(-c2nnc(SCC(=O)c3cccc([N+](=O)[O-])c3)n2-c2ccc(C)cc2)cc1OC`, for which the inhibition was 19% (inactive).

Consider `COc1ccc([N+](=O)[O-])cc1N1C(=O)C=CC1=O`, for which the inhibition is 4% (inactive).

`CC(C)(C)c1cc(C(=O)Nc2nsc(-c3ccccc3)n2)cc(C(C)(C)C)c1`: the inhibition is 7% (inactive).

Turning to `O=C1/C(=C\c2ccc(-c3ccc([N+](=O)[O-])cc3)o2)SC(=S)N1c1ccc(O)cc1`, the inhibition is 52% (active).

Take `CCOc1ccc(C(=O)Nc2cc(Cl)cc(Cl)c2)cc1Br`: the inhibition was 1% (inactive).

As to `CCc1ccccc1N1C(=O)NC(=O)/C(=C\c2ccc(N3CCCCC3)o2)C1=O`, the inhibition is 9% (inactive).

Regarding `COc1ccc(C(=O)CSc2nnc(-c3ccccc3)n2-c2ccc(Cl)cc2)cc1`, the inhibition was 6% (inactive).

As to `CCc1ccccc1NC(=O)CSCc1ccccc1Cl`, the inhibition is 20% (inactive).

As to `Cc1ccc(-c2nc3ccccc3s2)cc1NC(=O)c1cc(I)ccc1Cl`, the inhibition was 15% (inactive).

Consider `Cc1sc(NC(=O)c2ccccc2C(=O)O)c(C#N)c1C`, for which the inhibition is 3% (inactive).

For `COc1ccc2c(c1)CC/C(=C\c1ccc([N+](=O)[O-])cc1)C2=O`, the inhibition was 4% (inactive).

Regarding `O=C(COc1ccc2ccccc2c1)N/N=C/c1ccccc1Br`, the inhibition was 13% (inactive).

On to `Cc1ccc(NS(=O)(=O)c2cc(Cl)ccc2Cl)c(Br)c1`, for which the inhibition was 51% (active).

`Cc1ccc(N(CC(=O)NCc2cccnc2)S(=O)(=O)c2ccc(F)cc2)cc1`: the inhibition is 2% (inactive).

Regarding `COc1ccc(/C=C2\SC(=S)N(CCC(=O)Nc3cc(Cl)ccc3O)C2=O)cc1`, the inhibition is 53% (active).

As to `Cc1sc(NS(=O)(=O)c2ccc([N+](=O)[O-])cc2)nc1-c1ccc(Br)cc1`, the inhibition was 12% (inactive).

For the molecule `CCN(CC)C(=O)c1sc(NC(=O)c2cc(OC)cc(OC)c2)c(C(=O)OC)c1C`, the inhibition was 10% (inactive).

Consider `COC(=O)c1sccc1NS(=O)(=O)c1ccc(OC)cc1`, for which the inhibition was 0% (inactive).

With `O=C1NC(=S)N(c2ccc(Cl)cc2)C(=O)/C1=C/c1ccc(-c2ccc(F)cc2)o1`, the inhibition was 25% (inactive).

For the molecule `CC(=O)Oc1ccc(/C=C2/N=C(c3cccc([N+](=O)[O-])c3)OC2=O)cc1`, the inhibition is 14% (inactive).

Take `O=C1NC(=S)N(c2ccccc2)C(=O)/C1=C\C=C\c1ccccc1[N+](=O)[O-]`: the inhibition was 16% (inactive).

Consider `COc1ccc(C(=O)Nc2ccc(NC(=O)c3ccc(Br)cc3)cc2)cc1[N+](=O)[O-]`, for which the inhibition is 59% (active).

With `Cc1cc(/C=N/NC(N)=O)c(C)n1-c1cccc(Cl)c1`, the inhibition was 24% (inactive).

`Cc1ccc(N(CC(=O)NC2CCCCC2)S(=O)(=O)c2ccc(F)cc2)cc1`: the inhibition was 56% (active).

Regarding `CCN1CCN(CC(=O)N/N=C/c2ccccc2)CC1`, the inhibition was 8% (inactive).

Consider `CCOC(=O)C1=C(C)N=c2s/c(=C\c3ccc(-c4ccc(Cl)cc4)o3)c(=O)n2C1c1cc(OC)ccc1OC` (stereo not drawn), for which the inhibition is 7% (inactive).

In the case of `O=C(COc1cccc(Cl)c1)N/N=C\c1ccc(O)cc1`, the inhibition is 1% (inactive).

As for `O=C1OC(/C=C/c2ccccc2)=NC/1=C/c1ccc(-c2ccc3c(c2)C(=O)NC3=O)o1`, the inhibition was 33% (inactive).

Turning to `Cc1ccc2nc(-c3cccc(NC(=O)c4ccc([N+](=O)[O-])cc4)c3)oc2c1`, the inhibition was 54% (active).

With `N=C1S/C(=C\c2ccc(-c3ccc(F)cc3)o2)C(=O)N1c1ccc2c(c1)OCO2`, the inhibition was 52% (active).

On to `COc1ccc(/C=C2\SC(=S)NC2=O)c(OC)c1OC`, for which the inhibition is 0% (inactive).

As to `Cc1cccc(NC(=S)NC(=O)/C=C/c2ccccc2)c1`, the inhibition was 6% (inactive).

Regarding `COc1ccccc1/C=C/C(=O)c1c(-c2ccccc2)c2cc(C)ccc2[nH]c1=O`, the inhibition was 59% (active).

`COc1cc(/C=C2\SC(=S)N(NC(=O)c3ccc(Br)cc3)C2=O)ccc1O`: the inhibition is 23% (inactive).

For `O=C1C(=O)N(c2cccnc2)C(c2ccc(F)cc2)/C1=C(\O)c1ccc(Cl)cc1` (stereo not drawn), the inhibition is 2% (inactive).

In the case of `Cc1nc2sccn2c1-c1csc(Nc2ccc([N+](=O)[O-])cc2)n1`, the inhibition is 69% (active).

Regarding `CC(/C=C(\NC(=O)c1ccccc1)C(=O)N/N=C/c1cccc([N+](=O)[O-])c1)=C\c1ccccc1`, the inhibition is 6% (inactive).

As for `N#C/C(=C\c1cccc(Br)c1)c1nc(-c2cccc([N+](=O)[O-])c2)cs1`, the inhibition is 22% (inactive).

Turning to `C=CCc1ccc(OCCOCCOc2ccc(C)cc2I)c(OC)c1`, the inhibition was 13% (inactive).

Regarding `CC(C)NS(=O)(=O)c1ccc(Br)cc1`, the inhibition was 0% (inactive).

For the molecule `NS(=O)(=O)c1ccc2c(c1)C1C=CCC1C(c1ccc([N+](=O)[O-])cc1)N2` (stereo not drawn), the inhibition was 19% (inactive).

Regarding `Cc1ccc(S(=O)(=O)Oc2ccc(/C=C3\SC(=S)NC3=O)cc2)cc1[N+](=O)[O-]`, the inhibition is 57% (active).

With `CCc1ccc(-c2nc3cc(NC(=O)COc4ccc([N+](=O)[O-])cc4)ccc3o2)cc1`, the inhibition is 43% (inactive).

As to `Cc1ccc(C(=O)Nc2ccc(-c3nc4cc(Cl)cc(Cl)c4o3)cc2)cc1`, the inhibition is 11% (inactive).

For `O=C(N/N=C/c1ccccc1Cl)c1cccc(Cl)c1`, the inhibition is 8% (inactive).

On to `Cc1cc(Br)ccc1N1C(=O)c2ccc(-c3nc4ccccc4c(=O)o3)cc2C1=O`, for which the inhibition was 59% (active).

Consider `Cn1cccc1/C=C1/C(=O)NC(=S)N(c2cccc(Cl)c2)C1=O`, for which the inhibition is 31% (inactive).

On to `CS(=O)(=O)N1CCN(Cc2ccccc2Cl)CC1`, for which the inhibition is 0% (inactive).

For the molecule `COc1cc(/C=C/c2nc3ccccc3c(=O)n2-c2ccccc2[N+](=O)[O-])ccc1O`, the inhibition is 35% (inactive).

For `Cc1ccc(/C=C2\SC(=S)N(CCCC(=O)Nc3ccc(C)cc3)C2=O)cc1`, the inhibition is 10% (inactive).

As to `O=C(NN1C(=O)/C(=C/c2ccc(Br)cc2)SC1=S)c1ccncc1`, the inhibition was 5% (inactive).

On to `O=C(O)Cn1cc(/C=C2\C(=O)NC(=S)N(c3ccccc3F)C2=O)c2ccccc21`, for which the inhibition was 55% (active).

Take `O=S(=O)(Nc1cccc(I)c1)c1ccc2ccccc2c1`: the inhibition is 52% (active).
